# Experimental data published in PubChem BioAssay AID651640 (Broad Institute, 2012).
# “And” between values parts separate entries of the source, which are not always exact repeats. Equal values may be shown once. The whole screen tested about 350,000 compounds, of which about 6,000 (1.7%) were called active. Roughly 5% stayed inconclusive and do not appear here. Only a selection was taken, and actives are over-represented in it overall. Unmarked numbers belong to inactive results. No stated cut-off is given here; in the data, active means CPE inhibition above about 20% (passing the limit was not always enough); inconclusive means no clear call, values can overlap the other calls; tested in BHK-21 cells.
# Experiment: inhibitors of DENV2 cytopathic effect, primary screen, cell-based, plate reader, single concentration (AID 651640);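 further: 0% = median of neutral control wells and 100% = median of positive control wells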
# Conditions: DENV2-infected cells, cytopathic effect rescue, at 9.99 µM, active compounds read high
row,SMILES,CPE inhibition
1,CC1CC(C)(C)NC(=S)N1CCC(=O)N1CCN(Cc2ccccc2)CC1 (stereo not given),16.6%
2,O=C(C[C@H]1C=C[C@@H](NC(=O)Nc2cc(F)ccc2F)[C@@H](CO)O1)NCc1ccc2c(c1)OCO2,3.1%
3,C[C@H]1CCCCO[C@H](CN(C)C(=O)CCC(F)(F)F)[C@@H](C)CN([C@@H](C)CO)C(=O)c2cc(NC(=O)Nc3ccc4c(c3)OCO4)ccc2O1,-12.5%
4,O=C(Nc1cccc(Cl)c1)N1C[C@@H]2[C@H](c3ccccc31)[C@H](CO)N2Cc1ccncc1,-4.1%
5,COc1ccc(NC(=O)N2C[C@H](O)COC[C@H]3O[C@@H](CC(=O)NC4Cc5ccccc5C4)CC[C@@H]32)cc1,-9.25%
6,CO[C@@H]1CN(C)C(=O)c2cc(NC(=O)C3CC3)ccc2OC[C@H](C)N(C(=O)CN2CCOCC2)C[C@@H]1C,-10.9% and -2.35%
7,CO[C@H]1CN(C)C(=O)c2ccc(NC(=O)c3cccc(F)c3)cc2OC[C@H](C)N(CC2CC2)C[C@@H]1C,-4.07%
8,O=c1[nH]c(-c2ccccc2)cn1C1CCN(Cc2ccc(-c3nc4ccc(F)cc4nc3-c3ccccc3)cc2)CC1,33.2% (active)
9,Cc1ccc(-c2ccc([C@H]3[C@H](CO)N4CCCCN(Cc5cncnc5)C[C@@H]34)cc2)cc1,-2.12%
10,CCC(=O)N(C)C[C@@H]1Oc2cc(C#C[C@H](C)O)ccc2S(=O)(=O)N([C@@H](C)CO)C[C@H]1C,-5.73%
11,CN(C)C(=O)c1ccc(-c2ccc(C3[C@H]4CNC[C@@H]3N4C(=O)Nc3cc(F)ccc3F)cc2)cc1 (stereo not given in full),1.83%
12,COc1cc2c(cc1OC)C(Nc1ccc(S(N)(=O)=O)cc1)=NC(C)(C)C2,23.5% (active)
13,C[C@H]1CN([C@@H](C)CO)C(=O)c2cccc(NC(=O)Nc3ccc(C(F)(F)F)cc3)c2O[C@H]1CN(C)CC1CCCCC1,-8.84%
14,COc1ccc(N(C(=O)c2cccnc2)S(=O)(=O)c2ccc(OC)c(OC)c2)cc1,29.9% (active)
15,C[C@H](CO)N1C[C@H](C)[C@@H](CN(C)CC2CC2)OCCCC[C@H](C)Oc2ccc(NC(=O)Cc3ccccc3)cc2C1=O,57.8% (active)
16,C[C@@H]1CN([C@H](C)CO)C(=O)c2cccc(NC(=O)c3cnccn3)c2O[C@@H]1CN(C)Cc1ccncc1,5.84%
17,CCOC(=O)NNc1cc(C(F)(F)F)ccn1,-1.25%
18,C[C@@H]1CN([C@@H](C)CO)C(=O)Cc2cc(NC(=O)CCN3CCOCC3)ccc2O[C@@H]1CN(C)CC1CC1,-11.7%
19,C[C@@H]1CN([C@H](C)CO)C(=O)c2ccccc2-c2ccccc2CO[C@H]1CN(C)C(=O)CCC(F)(F)F,1.69%
20,COc1ccc(NC(=O)N(C)C[C@H]2Oc3ccc(NS(=O)(=O)c4cccs4)cc3C(=O)N([C@@H](C)CO)C[C@H]2C)cc1,-6.98%
21,C[C@H]1CN([C@@H](C)CO)C(=O)Cc2cc(NC(=O)C3CC3)ccc2O[C@@H]1CN(C)S(=O)(=O)c1cccs1,0.692%
22,CO[C@@H]1CN(C)C(=O)c2cc(NS(C)(=O)=O)ccc2OC[C@@H](C)N(C(=O)C2CCC2)C[C@@H]1C,23.4% (active)

row,SMILES,CPE inhibition
1,O=C(O)C1C2C=CC(C2)C1C(=O)NCc1ccccc1 (stereo not given),23.9% (active)
2,COCC(=O)N1CC[C@@H]2[C@@H](CO)Nc3ccc(-c4ccc(C(=O)N(C)C)cc4)cc3[C@@H]21,5.72%
3,CCCNC(=O)Nc1ccc2c(c1)OC[C@H](C)N(Cc1ccccc1)C[C@H](C)[C@H](OC)CN(C)C2=O,14.2%
4,COc1ccc(-c2ccc([C@@H]3[C@@H](C#N)N(C(=O)C4CCC4)[C@@H]3CO)cc2)cc1,-14%
5,C[C@@H]1CCCCO[C@@H](CN(C)C(=O)Nc2ccc(C(F)(F)F)cc2)[C@H](C)CN([C@H](C)CO)C(=O)c2cc(NC(=O)c3ccccc3)ccc2O1,4.25%
6,CNC(=O)C[C@@H]1CC[C@@H]2[C@@H](COc3ccc(NC(=O)Cc4cccs4)cc3C(=O)N2C)O1,-1.22%
7,O=C(C[C@@H]1CC[C@H]2[C@@H](COC[C@H](O)CN2S(=O)(=O)c2ccccc2)O1)NCCN1CCCC1,-4.25%
8,CCC(=O)Nc1ccc2c(c1)C(=O)N(C)C[C@H](OC)[C@@H](C)CN(Cc1cccnc1)[C@H](C)CO2,3.46%
9,C[C@@H]1CN([C@@H](C)CO)C(=O)c2cccc(NC(=O)C3CC3)c2O[C@@H]1CN(C)C,11.8%
10,Cc1cccn2c(CNCC(C)Oc3cccnc3)c(C(=O)N3CCOCC3)nc12 (stereo not given),5.69%
11,CC(=O)N1[C@H](CN(C)S(=O)(=O)c2ccccc2)[C@H](c2ccccc2)[C@@H]1CO,15.4%
12,C[C@@H]1CN([C@@H](C)CO)C(=O)c2cc(NC(=O)NC3CCCCC3)ccc2O[C@@H](C)CCCCO[C@H]1CN(C)Cc1ccccc1,1.48%
13,C[C@H]1CN([C@@H](C)CO)S(=O)(=O)c2ccc(-c3cncnc3)cc2O[C@H]1CN(C)Cc1ccncc1,35.7% (active)
14,C[C@@H]1CN([C@H](C)CO)S(=O)(=O)c2ccc(C#CCC3CCCC3)cc2O[C@H]1CN(C)C(=O)CC1CC1,9.35%
15,CCC(=O)Nc1ccc2c(c1)C(=O)N(C)C[C@H](OC)[C@H](C)CN(CCC(F)(F)F)[C@H](C)CO2,-10.4%
16,Cc1cccc([C@@H]2[C@@H]3C(=O)N(C)C(=O)[C@@H]3[C@@H]3C(=O)Nc4ccccc4C(=O)N23)c1,30.1% (active)
17,CCCCCCN1CCN(C2CN(Cc3cn(Cc4ccc(F)cc4)nn3)S(=O)(=O)C2)CC1 (stereo not given),-0.218%
18,COc1ccccc1NC(=O)N1C[C@@H]2[C@H](c3ccccc31)[C@H](CO)N2CC1CCOCC1,16.7%
19,C[C@@H]1CN([C@@H](C)CO)C(=O)c2cccc(NC(=O)c3ccc(-c4nccs4)cc3)c2O[C@@H]1CN(C)S(=O)(=O)c1ccccc1,-5.21%
20,C[C@@H]1CN([C@H](C)CO)C(=O)Cc2cc(NC(=O)c3ccncc3)ccc2O[C@H]1CN(C)S(=O)(=O)c1cccs1,19.1%
21,O=C(C[C@@H]1CC[C@H](NS(=O)(=O)c2cccc(F)c2)[C@H](CO)O1)N1CCCCC1,-2.32%
22,C[C@H]1CCCCO[C@@H](CN(C)Cc2ccc3c(c2)OCO3)[C@@H](C)CN([C@@H](C)CO)C(=O)c2cc(NC(=O)Nc3ccc(F)cc3)ccc2O1,23% (active)

row,SMILES,CPE inhibition
1,Cc1ccccc1C(=O)O,0.715%
2,CC1C(=O)N(Cc2cn(Cc3ccco3)nn2)CCS(=O)(=O)N1Cc1ccc(-c2cccc(CO)c2)cc1 (stereo not given),-5.64%
3,C[C@@H]1CN([C@H](C)CO)S(=O)(=O)c2ccc(C#CCC3CCCC3)cc2O[C@H]1CN(C)Cc1ccc(C(=O)O)cc1,41.8% (active)
4,CC(C)CNc1cccc2c1S(=O)(=O)N[C@H](C)CO2,2.95%
5,C[C@H](CO)N1C[C@H](C)[C@H](CN(C)S(=O)(=O)c2ccc(C#N)cc2)Oc2ncc(-c3cccc(F)c3)cc2C1=O,2.2%
6,CCOc1ccc(Oc2nc(C)cc(OC)n2)nn1,71.4% (active)
7,CC(=O)c1ccc(S(=O)(=O)NCC2CCN(C(=O)C(=O)c3cccs3)CC2)cc1,-2.02%
8,CCC(=O)N1C[C@H](C)[C@H](OC)CN(C)C(=O)c2ccc(NS(C)(=O)=O)cc2OC[C@H]1C,-1.33%
9,COc1ccc(CCC(=O)N2CCN(S(=O)(=O)c3ccc(OC)cc3)CC2)cc1,-8.26%
10,CCS(=O)(=O)N1CCCCN2[C@@H](CO)[C@@H](c3ccc(-c4ccccc4)cc3)[C@@H]2C1,12.3%
11,CCCC#Cc1ccc([C@@H]2[C@@H](C#N)N(C(=O)C3CCC3)[C@H]2CO)cc1,-3.76%
12,COc1ccc(NC(=O)N(C)C[C@H]2OCCCC[C@@H](C)Oc3ccc(NS(=O)(=O)c4ccc(F)cc4)cc3C(=O)N([C@H](C)CO)C[C@H]2C)cc1,10.2%
13,C[C@@H]1CN([C@H](C)CO)C(=O)c2cc(NS(C)(=O)=O)ccc2O[C@@H]1CN(C)S(C)(=O)=O,-0.244%
14,O=C(CN1CCN(c2ccccc2)CC1)Nc1ccc(F)cc1,-6.81%
15,COc1ccc(CCNC2=CC(=O)CC(C)(C)C2)cc1,16.6%
16,CC(C)CC#Cc1ccc([C@H]2[C@H]3CN(C(=O)c4cnccn4)CC(=O)N3[C@H]2CO)cc1,6.05%
17,C[C@H](CO)N1C[C@H](C)[C@@H](CN(C)Cc2ccc(C(F)(F)F)cc2)Oc2c(NC(=O)NC3CCCCC3)cccc2C1=O,37.7% (active)
18,CCC(=O)Nc1ccc2c(c1)nc(CCN1CCN(c3ccccn3)CC1)n2C,0.997%
19,C[C@@H]1CCCCO[C@@H](CN(C)S(=O)(=O)c2cn(C)cn2)[C@@H](C)CN([C@@H](C)CO)C(=O)c2cc(NC(=O)NC3CCCCC3)ccc2O1,7.41%
20,C[C@@H]1CCCCO[C@@H](CN(C)S(=O)(=O)c2cn(C)cn2)[C@H](C)CN([C@@H](C)CO)C(=O)c2cc(NC(=O)Nc3ccccc3)ccc2O1,-1.09%
21,COc1ccc2c3c(n(C)c2c1)[C@@H](CO)N(C(=O)Nc1ccc(F)cc1)CC31CN(C(=O)NC(C)C)C1,-3.42%
